# Experimental data as given in PubChem BioAssay (Tox21).
# Unmarked numbers belong to inactive results. Results filed as inconclusive are left out. Where a call stands in place of a potency, no number is given. Calls of active or inactive are those of the source. Unless noted, the call rests on the fitted dose curve; in most records, active means well fitted curve in the direction sought with a large enough effect in the repeat runs; inconclusive means weak or mixed curves; inactive means no such curve, though single readings can be large; an effect the other way counts as inactive or inconclusive.
# What was measured:
# [1] = qHTS assay to identify small molecule agonists of the estrogen receptor alpha (ER-alpha) signaling pathway in the presence of an antagonist - cell viability counter screen (AID 1259386);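 further: series mostly up to about 92 µM; cells exposed to compounds for 22 h at 37 °C before the viability read; nearly all actives have a fitted effect of over 30% in size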
# In short: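 Read-out: CellTiter-Fluor fluorescence after 1hr reagent incubation, measured in the same wells as the luciferase readout. VM7Luc4E2 cells were exposed to 15 compound concentrations with 10.0nM ICI-182,780 for 22hr at 37C.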
# [2] = target: Progesterone receptor (Homo sapiens) (UniProt P06401); experiment: qHTS assay to identify small molecule agonists of the progesterone receptor (PR) signaling pathway (AID 1346784; calls by dose curve; further: nearly all actives have a fitted effect of over 30% in size; further: potency means the concentration at half of the fitted maximal effect)
# Progesterone receptor (Homo sapiens), sequence (P06401 whole entry, looked up): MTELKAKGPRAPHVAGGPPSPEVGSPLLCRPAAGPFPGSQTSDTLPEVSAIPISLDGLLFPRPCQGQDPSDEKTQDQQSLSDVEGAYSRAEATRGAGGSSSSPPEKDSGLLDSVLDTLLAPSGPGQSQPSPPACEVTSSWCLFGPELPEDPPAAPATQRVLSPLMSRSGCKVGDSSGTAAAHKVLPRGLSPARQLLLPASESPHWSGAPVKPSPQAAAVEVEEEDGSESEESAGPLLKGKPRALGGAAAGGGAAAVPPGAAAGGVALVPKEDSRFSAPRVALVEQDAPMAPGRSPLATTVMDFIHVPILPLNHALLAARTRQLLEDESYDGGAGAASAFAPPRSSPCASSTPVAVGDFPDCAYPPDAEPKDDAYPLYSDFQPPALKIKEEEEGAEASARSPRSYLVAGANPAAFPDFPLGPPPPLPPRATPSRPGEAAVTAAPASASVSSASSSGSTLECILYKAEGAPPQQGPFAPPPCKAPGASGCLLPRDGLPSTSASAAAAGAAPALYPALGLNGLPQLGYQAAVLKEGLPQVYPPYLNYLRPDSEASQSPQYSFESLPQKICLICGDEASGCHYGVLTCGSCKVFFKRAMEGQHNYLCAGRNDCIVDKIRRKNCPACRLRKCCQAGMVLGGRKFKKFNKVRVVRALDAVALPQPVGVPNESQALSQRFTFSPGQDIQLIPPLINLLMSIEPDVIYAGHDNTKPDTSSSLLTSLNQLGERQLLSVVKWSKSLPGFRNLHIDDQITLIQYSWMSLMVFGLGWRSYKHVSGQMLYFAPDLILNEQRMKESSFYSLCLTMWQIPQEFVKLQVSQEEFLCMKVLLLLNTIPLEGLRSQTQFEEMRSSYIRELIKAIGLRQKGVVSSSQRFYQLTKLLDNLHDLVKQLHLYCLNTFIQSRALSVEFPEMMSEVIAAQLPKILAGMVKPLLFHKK
# In short: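 Fluorescence from LiveBLAzer B/G FRET substrate cleavage (2 hr, RT) reported PR activation in PR-UAS-bla HEK 293T cells treated 16 hr at 37C/5% CO2 with compounds; medium contained 2% charcoal-stripped FBS.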
# [3] = target: Progesterone receptor (Homo sapiens) (UniProt P06401); experiment: qHTS assay to identify small molecule antagonists of the progesterone receptor (PR) signaling pathway (AID 1346795; active means well fitted inhibition curve with a large enough effect in the signal ratio in the repeat runs, not every such curve was filed as active; the % refers to the signal ratio)
# In short: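 Fluorescence intensity measured 2 hr after adding beta-lactamase FRET substrate to PR-UAS-bla HEK293T cells that had been co-treated 16 hr with compound and 1 nM R5020 (final concentration) in 2% charcoal-stripped FBS.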
# [4] = qHTS assay to identify small molecule antagonists of the progesterone receptor (PR) signaling pathway - cell viability counter screen (AID 1346798); further: series mostly up to about 92 µM; nearly all actives have a fitted effect of over 50% in size
# In short: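 CellTiter-Glo luminescence; PR-UAS-bla HEK293T, 3,000 cells/well; compound + R5020, 16 hr, 37C/5% CO2; 30 min RT before read.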
# [5] = qHTS assay to identify small molecule agonists of the progesterone receptor (PR) signaling pathway - cell viability counter screen (AID 1346799; calls by dose curve; further: nearly all actives have a fitted effect of over 45% in size)
# In short: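 In parallel with the beta-lactamase readout, cytotoxicity toward PR-UAS-bla HEK293T cells was measured by CellTiter-Glo luminescence following 16 hr compound incubation in 2% charcoal-stripped FBS medium.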
# [6] = qHTS assay to identify small molecule antagonists of the TGF-beta/Smad signaling pathway - cell viability counter screen (AID 1346824); further: nearly all actives have a fitted effect of over 50% in size
# In short: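 Cytotoxicity counter-screen run in the same wells as the beta-lactamase Smad reporter read: CellTiter-Glo luminescence after 30 min at room temperature. HEK 293T SBE-bla cells had 5 hr compound exposure at 37 C with TGF-beta1 (0.25 ng/mL stock).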
# [7] = qHTS assay to identify small molecule agonists of the TGF-beta/Smad signaling pathway - cell viability counter screen (AID 1346829); further: top concentration of the series differs between compounds; nearly all actives have a fitted effect of over 45% in size
# In short: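 Compound-treated SBE-bla HEK 293T cells (5 hr, 37 C) were assessed for viability with CellTiter-Glo in parallel with the reporter read.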
# [8] = qHTS assay to identify small molecule agonists of the TGF-beta/Smad signaling pathway (AID 1346859; active means well fitted activation curve with a large enough effect in the signal ratio in the repeat runs, not every such curve was filed as active; the % refers to the signal ratio; further: series mostly up to about 77 µM)
# In short: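 After overnight seeding, SBE-bla HEK 293T cells are dosed with compounds in DMSO and kept 5 hr at 37 C, 5% CO2. LiveBLAzer-type FRET substrate is then applied for 2 hr at room temperature.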
# [9] = target: Thyrotropin-releasing hormone receptor (Homo sapiens) (UniProt P34981); experiment: qHTS assay to identify small molecule antagonists of the thyrotropin-releasing hormone receptor (TRHR) signaling pathway (AID 1346877; active means well fitted inhibition curve with a large enough effect in the repeat runs, not every such curve was filed as active; further: series mostly up to about 51 µM)
# Thyrotropin-releasing hormone receptor (Homo sapiens), sequence (P34981 whole entry, looked up): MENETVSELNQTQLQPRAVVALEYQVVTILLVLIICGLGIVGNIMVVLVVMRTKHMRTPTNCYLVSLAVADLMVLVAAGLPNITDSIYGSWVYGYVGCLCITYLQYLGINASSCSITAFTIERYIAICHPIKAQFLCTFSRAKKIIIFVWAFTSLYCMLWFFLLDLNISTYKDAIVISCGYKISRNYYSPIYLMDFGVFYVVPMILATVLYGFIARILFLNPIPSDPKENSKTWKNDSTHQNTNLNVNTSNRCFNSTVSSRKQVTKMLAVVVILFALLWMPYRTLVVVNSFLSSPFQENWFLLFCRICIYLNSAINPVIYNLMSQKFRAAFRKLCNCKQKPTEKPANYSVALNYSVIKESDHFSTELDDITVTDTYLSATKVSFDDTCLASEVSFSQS
# In short: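 HEK293/TRHR cells, 18 h, 37 °C; Ca2+ dye 2 h; cpd 5 min RT; TRH 1 nM final; fluorescence read 3 min, 1 s intervals; 15 concs, triplicate.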
# [10] = target: Thyrotropin-releasing hormone receptor (Homo sapiens) (UniProt P34981); experiment: qHTS assay to identify small molecule agonists of the thyrotropin-releasing hormone receptor (TRHR) signaling pathway (AID 1346891; calls by dose curve; further: potency means the concentration at half of the fitted maximal effect;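 on activation: HEK293 cells expressing TRHR with calcium dye readout; series mostly up to about 58 µM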)
# In short: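 Compounds were tested as agonists at 15 concentrations, in triplicate, on TRHR-Hek293 cells; calcium-sensitive dye fluorescence was recorded for 3 min following addition.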
# [11] = Human pregnane X receptor (PXR) small molecule agonists, qHTS cell viability counter screen (AID 1346977); further: nearly all actives have a fitted effect of over 50% in size
# In short: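 Viability counter screen: CellTiter-Fluor signal in PXR-Luc HepG2 cells, 24hr compound exposure, 37C, 5% CO2.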
# [12] = Caspase-3/7 induction in HepG2 cells by small molecules, qHTS assay (AID 1346978); further: nearly all actives have a fitted effect of over 15% in size
# In short: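 Caspase-3/7 induction was measured by Caspase-Glo 3/7 luminescence (30 min, room temperature) after a 17 hr compound exposure of wild-type HepG2 cells seeded at 2,000 per well and pre-incubated 5 hr.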
# [13] = Caspase-3/7 induction in CHO-K1 cells by small molecules, qHTS cell viability counter screen (AID 1346979); further: nearly all actives have a fitted effect of over 35% in size
# In short: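 Viability readout by fluorescence (CellTiter-Fluor) on wild-type CHO-K1 cells exposed for 16hr at 37C and 5% CO2 to compounds delivered in DMSO; reagent incubated 1hr before reading.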
# [14] = Caspase-3/7 induction in CHO-K1 cells by small molecules, qHTS assay (AID 1346980); further: nearly all actives have a fitted effect of over 15% in size
# In short: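 Luminescent Caspase-Glo 3/7 read (30min, room temperature) quantified apoptosis induction. Cells were wild-type CHO-K1, treated with compound for 17hr at 37 C and 5% CO2.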
# [15] = Caspase-3/7 induction in HepG2 cells by small molecules, qHTS cell viability counter screen (AID 1346981); further: series mostly up to about 92 µM; nearly all actives have a fitted effect of over 30% in size
# In short: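 Fluorescence read-out of live-cell protease activity (CellTiter-Fluor) after 1 hr with reagent. This was measured in the same wells as the caspase-3/7 luminescence, on HepG2 cells exposed to DMSO-dissolved compounds for 16 hr at 37 C.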
# [16] = target: Nuclear receptor subfamily 1 group I member 2 (Homo sapiens) (UniProt O75469); experiment: Human pregnane X receptor (PXR) small molecule agonists, qHTS assay (AID 1346982); further: nearly all actives have a fitted effect of over 35% in size; further: potency means the concentration at half of the fitted maximal effect
# Nuclear receptor subfamily 1 group I member 2 (Homo sapiens), sequence (O75469 whole entry, looked up): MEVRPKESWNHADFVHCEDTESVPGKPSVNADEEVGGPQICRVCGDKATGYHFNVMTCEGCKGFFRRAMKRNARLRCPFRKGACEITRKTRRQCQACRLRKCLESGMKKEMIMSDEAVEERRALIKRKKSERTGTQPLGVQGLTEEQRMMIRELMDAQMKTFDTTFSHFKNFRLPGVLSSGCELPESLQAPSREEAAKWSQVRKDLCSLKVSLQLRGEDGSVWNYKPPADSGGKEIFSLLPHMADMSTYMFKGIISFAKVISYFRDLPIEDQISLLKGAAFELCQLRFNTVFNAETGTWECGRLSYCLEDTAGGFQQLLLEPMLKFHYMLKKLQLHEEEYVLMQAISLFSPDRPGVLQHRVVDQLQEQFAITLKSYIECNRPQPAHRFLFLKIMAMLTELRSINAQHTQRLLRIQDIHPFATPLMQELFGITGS
# In short: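 HepG2 PXR-Luc reporter line, 5% charcoal-stripped FBS; 5 hr pre-incubation, compound (DMSO) 24 hr at 37 C/5% CO2; ONE-Glo 30 min RT; luminescence read-out.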
# [17] = target: Nuclear receptor subfamily 1 group I member 2 (Rattus norvegicus) (UniProt Q9R1A7); experiment: Rat pregnane X receptor (rPXR) activation by small molecules, qHTS assay (AID 1346983); details: rPXR luciferase reporter cells, One-Glo luminescence, 24 h; max activation: stronger effect = higher value; further: nearly all actives have a fitted effect of over 20% in size
# Nuclear receptor subfamily 1 group I member 2 (Rattus norvegicus), sequence (Q9R1A7 whole entry, looked up): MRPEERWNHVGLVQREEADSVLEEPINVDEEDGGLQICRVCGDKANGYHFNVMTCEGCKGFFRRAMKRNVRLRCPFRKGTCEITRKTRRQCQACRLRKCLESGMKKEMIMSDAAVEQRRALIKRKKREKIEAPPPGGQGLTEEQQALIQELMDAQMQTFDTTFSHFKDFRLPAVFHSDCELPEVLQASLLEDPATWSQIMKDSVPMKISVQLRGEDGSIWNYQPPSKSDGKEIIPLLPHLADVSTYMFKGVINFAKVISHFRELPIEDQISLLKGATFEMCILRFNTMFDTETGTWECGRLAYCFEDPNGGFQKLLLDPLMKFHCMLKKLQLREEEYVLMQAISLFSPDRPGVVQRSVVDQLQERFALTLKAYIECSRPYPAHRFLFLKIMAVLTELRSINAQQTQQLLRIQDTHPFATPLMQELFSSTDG
# In short: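 Luminescent readout (One-Glo luciferase, 30 min room temperature) followed 24 hr compound treatment at 37 C of rPXR cells plated 2,000 per well and preincubated 5hr; qHTS format with compounds delivered in DMSO.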
# [18] = target: Nuclear receptor subfamily 1 group I member 2 (Homo sapiens) (UniProt O75469); experiment: CYP3A4 induction through human pregnane X receptor (PXR) by small molecules, qHTS assay (AID 1346984); further: nearly all actives have a fitted effect of over 40% in size
# In short: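 HepG2-derived DPX-2 line carrying PXR plus a CYP3A4-promoter luciferase reporter; cells plated 5 hr, compound-exposed 24 hr at 37C. CYP3A4 activity probed with 3uM (final) Luciferin-IPA for 3hr, then luciferase read after One-Glo.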
# [19] = target: Cytochrome P450 2D6 (Homo sapiens) (UniProt P10635); experiment: Cytochrome P450 Family 2 Subfamily D Member 6 (CYP2D6) small molecule antagonists: luciferase reporter qHTS assay (AID 1671196); further: nearly all actives have a fitted effect of over 50% in size; further: potency means the concentration at half of the fitted maximal effect
# Cytochrome P450 2D6 (Homo sapiens), sequence (P10635 whole entry, looked up): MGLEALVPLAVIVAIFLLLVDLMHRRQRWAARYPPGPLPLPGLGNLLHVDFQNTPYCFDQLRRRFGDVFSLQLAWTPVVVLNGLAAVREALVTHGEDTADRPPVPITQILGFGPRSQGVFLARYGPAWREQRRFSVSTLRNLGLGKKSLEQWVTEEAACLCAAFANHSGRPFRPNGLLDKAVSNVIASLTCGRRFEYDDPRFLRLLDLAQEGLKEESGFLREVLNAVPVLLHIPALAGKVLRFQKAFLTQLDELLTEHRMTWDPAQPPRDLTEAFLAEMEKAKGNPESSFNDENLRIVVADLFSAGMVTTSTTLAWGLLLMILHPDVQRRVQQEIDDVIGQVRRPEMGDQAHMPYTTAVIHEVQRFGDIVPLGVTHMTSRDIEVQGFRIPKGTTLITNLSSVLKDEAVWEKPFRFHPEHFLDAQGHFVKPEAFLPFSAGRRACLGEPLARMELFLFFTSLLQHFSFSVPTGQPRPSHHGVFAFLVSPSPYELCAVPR
# In short: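 Luminogenic proluciferin substrate, CYP2D6 enzyme; 10 min RT preincubation with compound, NADPH regeneration system added, 1 h RT. Stop/detection reagent, 20 min RT, luminescence read (RLU). Signal proportional to CYP activity.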
# [20] = target: Nuclear receptor subfamily 1 group I member 2 (Homo sapiens) (UniProt O75469); experiment: Human pregnane X receptor (PXR) activation by small molecules, qHTS assay (AID 1346985); further: nearly all actives have a fitted effect of over 40% in size
# In short: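 DPX-2 cells (HepG2 co-transfected with a PXR response element and a CYP3A4-promoter luciferase construct) were seeded at 2,000 per well, rested 5 hr at 37C, then exposed to DMSO-dissolved compounds for 24 hr. Activation was read as luciferase luminescence.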
SMILES,Potency [1],Potency [2],Potency [3],Potency [4],Potency [5],outcome [6],outcome [7],outcome [8],outcome [9],Potency [10],Potency [11],Potency [12],Potency [13],outcome [14],Potency [15],Potency [16],max activation [17],Potency [18],Potency [19],Potency [20]
CCOC(=O)[C@H](CCc1ccccc1)N[C@@H](C)C(=O)N1Cc2cc(OC)c(OC)cc2C[C@H]1C(=O)O,inactive,inactive,inactive,inactive,inactive,inactive,inactive,inactive,inactive,inactive,inactive,inactive,inactive,inactive,inactive,inactive,-0.0593%,inactive,inactive,
COc1nc(C)nc(NC(=O)NS(=O)(=O)c2ccccc2OCCCl)n1,inactive,inactive,inactive,inactive,inactive,inactive,inactive,inactive,inactive,inactive,inactive,inactive,inactive,inactive,inactive,inactive,,,inactive,
O=[N+]([O-])c1nccn1CO[C@@H](CO)[C@H](O)CO,inactive,inactive,inactive,inactive,inactive,inactive,inactive,inactive,inactive,inactive,inactive,inactive,inactive,inactive,inactive,inactive,,,38.9 µM (active),
Cc1ccc(C)c(N)c1,inactive,inactive,inactive,inactive,inactive,inactive,inactive,inactive,inactive,inactive,inactive,inactive,inactive,inactive,inactive,inactive,,,20 µM (active),
CC(C)C(=O)OC/C=C/c1ccccc1,inactive,inactive,inactive,inactive,inactive,inactive,inactive,inactive,inactive,inactive,inactive,inactive,inactive,inactive,inactive,inactive,,,inactive,
CCCNC(C)(C)COC(=O)c1ccccc1,inactive,inactive,inactive,inactive,inactive,inactive,inactive,inactive,inactive,inactive,inactive,inactive,inactive,inactive,inactive,,,,,
COc1cc(Cl)ccc1Cl,inactive,inactive,inactive,inactive,inactive,inactive,inactive,inactive,inactive,inactive,inactive,inactive,inactive,inactive,inactive,inactive,,,inactive,
Cc1c(C(=O)NCCO)[n+](=O)c2ccccc2n1[O-],inactive,inactive,inactive,inactive,inactive,inactive,inactive,inactive,inactive,inactive,,inactive,inactive,inactive,inactive,inactive,-3.05%,inactive,inactive,inactive
CCC1(C)NC(=O)NC1=O (centres undefined),inactive,inactive,inactive,inactive,inactive,inactive,inactive,inactive,inactive,inactive,inactive,inactive,inactive,inactive,inactive,inactive,,,inactive,
O=C(O)C(=O)Cc1c[nH]c2ccccc12,inactive,inactive,inactive,inactive,inactive,inactive,inactive,inactive,inactive,inactive,inactive,inactive,inactive,inactive,inactive,30.6 µM (active),,,28.3 µM (active),
CN1CCC[C@@H]1Cc1c[nH]c2ccc(CCS(=O)(=O)c3ccccc3)cc12,inactive,inactive,inactive,inactive,inactive,inactive,inactive,inactive,inactive,inactive,inactive,inactive,inactive,inactive,inactive,,0.279%,,13.8 µM (active),
CN(CC1(C)CCCO1)S(=O)(=O)c1ccc(Cl)c(S(N)(=O)=O)c1 (centres undefined),inactive,inactive,inactive,inactive,inactive,inactive,inactive,inactive,inactive,inactive,inactive,inactive,inactive,inactive,inactive,10.6 µM (active),,,inactive,
C1CCOC1,inactive,inactive,inactive,inactive,inactive,inactive,inactive,inactive,inactive,inactive,inactive,inactive,inactive,inactive,inactive,,,,,
CS(=O)(=O)c1ccc([C@@H](O)[C@@H](CF)NC(=O)C(Cl)Cl)cc1,inactive,inactive,inactive,inactive,inactive,inactive,inactive,inactive,inactive,inactive,inactive,inactive,inactive,inactive,inactive,inactive,-1.93%,inactive,inactive,inactive
O=C(CC(=O)C(F)(F)F)c1ccccc1,inactive,8.76 µM (active),inactive,inactive,inactive,inactive,inactive,inactive,,39.5 µM (active),,inactive,,inactive,inactive,55.3 µM (active),,,,
